Measurements published in PubChem BioAssay AID1493 (National Center for Advancing Translational Sciences (NCATS), 2009).
“And” between values parts separate entries of the source, which are not always exact repeats. Equal entries are not always repeated. Records with an inconclusive call do not appear. The source made the active and inactive calls.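 Rule for the calls: active = compound pushes the radio-tagged natural neuropeptide S off its receptor in a binding test; inconclusive = any compound that did not displace the tagged ligand; inactive = never assigned.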

What follows are compounds tested against Neuropeptide S receptor (Homo sapiens) (UniProt Q6W5P4) (assay: Confirmation Concentration-Response Assay for Antagonists of the Neuropeptide S Receptor: Radioligand Displacement). Details: CHO-hNPSR cells, [125I]Y10-NPS displacement, 1.5 h.
From the text: NIH Chemical Genomics Center [NCGC] NIH Molecular Libraries Probe Production centers Network [MLPCN] MLPCN Grant: X01-DA026210-01 Assay Submitter (PI): Heilig, Markus Alexander NCGC Assay Overview: Neuropeptide S receptor (NPSR), previously known as GPR154, is a recently de-orphanized G protein coupled receptor. Its endogenous ligand is the 20 amino acids peptide Neuropeptide S (NPS). […] NPS and its receptor are found in various tissues. Specifically they are highly expressed in brain areas that have been implicated in modulation of arousal, stress and anxiety. Central administration of NPS in mice produces an unusual profile of activity by inducing wakefulness and arousal, while at the same time suppressing anxiety. Therefore, NPSR may represent a novel drug target for the treatment of sleep and anxiety disorders. As one method of confirming the specific activity of compounds active in the primary screen (AID 1461), we developed an assay to measure the displacement of radio-labeled native ligand, NPS, from its receptor in vitro.
The assay was carried out as described (Xu et al. (2004) Neuron, 43: 487-497) with minor modification. Y10-NPS labeled with 125I was bought from NEN Perkin Elmer (Boston, MA). CHO cells stably expressing human NPSR were seeded into 24-well plates and cultured until reaching 90-95% confluency. Cells were washed with 1ml PBS once and then incubated with radioligand with or without compounds or in DMEM medium containing 0.1% bovine serum albumin at 20C for 1.5 hr. Increasing concentrations of compounds or unlabeled human NPS were used to compete with 0.15 nM [125I] Y10-NPS. Nonspecific binding was determined in the presence of 1 uM unlabeled human NPS. Cells were washed twice with cold PBS and lysed with 1 N NaOH. Bound radioactivity was counted in a liquid scintillation counter.

Neuropeptide S receptor (Homo sapiens), sequence (Q6W5P4 whole entry, looked up): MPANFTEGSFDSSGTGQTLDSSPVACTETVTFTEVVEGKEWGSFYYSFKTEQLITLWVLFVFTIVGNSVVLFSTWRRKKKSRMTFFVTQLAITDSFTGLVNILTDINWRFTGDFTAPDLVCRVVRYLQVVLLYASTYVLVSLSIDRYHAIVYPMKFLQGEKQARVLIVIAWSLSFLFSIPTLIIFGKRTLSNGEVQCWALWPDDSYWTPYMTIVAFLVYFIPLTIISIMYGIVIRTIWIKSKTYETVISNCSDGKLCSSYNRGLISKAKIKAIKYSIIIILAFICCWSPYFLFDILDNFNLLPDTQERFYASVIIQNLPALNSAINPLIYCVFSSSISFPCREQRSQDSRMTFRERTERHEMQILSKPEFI

Potency, active:
CCOC(=O)C1CCCN(c2ncnc3c2oc2ccccc23)C1 (stereo not drawn) 26400 nM, N#CC1=C(NC=NCc2ccccc2)Oc2ccc3ccccc3c2C1c1ccccc1 (stereo not drawn) 321 nM, N=c1c2c(ccn1-c1ccccc1)Oc1ccc3ccccc3c1C2c1ccccc1 (stereo not drawn) 367 nM, O=C1OC(c2ccccc2)(c2ccccc2)N2CCN(C(=O)NCc3ccc(F)cc3)CC12 (stereo not drawn) 5.62 nM, CCOC(=O)CC(=O)Nc1ncnc2c1C(c1ccccc1)c1c(ccc3ccccc13)O2 (stereo not drawn) 616 nM, COc1cccc(C2c3c(ncn(-c4ccccc4)c3=N)Oc3ccc4ccccc4c32)c1 (stereo not drawn) 266 nM, COc1ccc(C2c3c(ncn(CCN4CCOCC4)c3=N)Oc3ccc4ccccc4c32)cc1OC (stereo not drawn) 256 nM and 190 nM, COc1cccc(C2c3c(ncn(CCN4CCOCC4)c3=N)Oc3ccc4ccccc4c32)c1 (stereo not drawn) 439 nM
